Laboratory results from PubChem BioAssay (NCI).
Compounds without any hit were thinned out: in the full panel of roughly 83,000, 20% have a hit.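 Testing used 96-well plates and a 48-hour single-concentration exposure. Example: -40 means 40% of the starting cells died.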 Calls of active or inactive are those of the source. How the source made its calls: active means growth percent below 10; inactive means the rest.

Experiments:
Assay in all cases: NCI-60 one-dose screen, 48 h (100 = growth as untreated, 0 = no growth, -100 = all killed)
[1] = system: HCT-15 colon; conditions: 10 µM unless noted
[2] = system: HT29 colon; conditions: 10 µM unless noted
[3] = system: SNB-75 CNS; conditions: 10 µM unless noted
[4] = system: SNB-19 CNS; conditions: 10 µM unless noted
[5] = system: U251 CNS; conditions: 10 µM unless noted
[6] = system: PC-3 prostate; conditions: 10 µM unless noted
[7] = system: SK-MEL-5 melanoma; conditions: 10 µM unless noted
[8] = system: UACC-62 melanoma; conditions: 10 µM unless noted
[9] = system: LOX IMVI melanoma; conditions: 10 µM unless noted
[10] = system: SK-MEL-28 melanoma; conditions: 10 µM unless noted
[11] = system: SK-MEL-2 melanoma; conditions: 10 µM unless noted
[12] = system: EKVX NSCLC; conditions: 10 µM unless noted
[13] = system: SN12C renal; conditions: 10 µM unless noted
[14] = system: UO-31 renal; conditions: 10 µM unless noted
[15] = system: TK-10 renal; conditions: 10 µM unless noted
[16] = system: ACHN renal; conditions: 10 µM unless noted
[17] = system: CAKI-1 renal; conditions: 10 µM
[18] = system: A498 renal; conditions: 10 µM unless noted
[19] = system: CCRF-CEM leukemia; conditions: 10 µM unless noted
[20] = system: MOLT-4 leukemia; conditions: 10 µM unless noted

Measured: growth

O=c1c2ccccc2nc(COc2ccccc2)n1/N=C/C=C/c1ccccc1
inactive: [1] 76.9% | [2] 98.1% | [3] 83.4% | [4] 82.9% | [5] 98.4% | [6] 89.6% | [7] 99.3% | [8] 94.5% | [9] 72.1% | [10] 94.3% | [11] 94.5% | [12] 86.2% | [13] 87.6% | [14] 89.8% | [15] 106% | [16] 96.8% | [17] 103% | [18] 98.6% | [19] 84.3% | [20] 97.1%

Cc1nn(-c2ccc(Br)cc2)c2nc(CCl)[nH]c(=O)c12
active: [9] -9.8% | [14] -90.1%
inactive: [1] 103% | [2] 104% | [3] 99.7% | [4] 97.1% | [5] 98.5% | [6] 96.4% | [7] 102% | [8] 95.1% | [10] 103% | [11] 99.9% | [12] 99.5% | [13] 100% | [15] 111% | [16] 94.8% | [17] 96.3% | [19] 83.6%

COc1ccccc1/C=C/C(=O)c1nnn(-c2ccc(C(=O)O)cc2)c1C
inactive: [1] 71.6% | [2] 106% | [3] 89.1% | [4] 87.9% | [5] 86.4% | [6] 93.2% | [7] 95.7% | [8] 79.7% | [9] 66.1% | [10] 97.3% | [11] 98.6% | [12] 87.2% | [13] 84.1% | [14] 87.6% | [15] 117% | [16] 94% | [17] 96% | [19] 63.9% | [20] 94.4%

COc1ccc(CCN2C(=O)/C(=C/c3nc(CO)cs3)SC2=S)cc1
inactive: [1] 51.2% | [2] 103% | [3] 73.1% | [4] 91.7% | [5] 91.9% | [6] 74% | [7] 98.1% | [8] 79.7% | [9] 30.8% | [10] 97.2% | [11] 96.9% | [12] 95.2% | [13] 83.6% | [14] 34% | [15] 61.6% | [16] 72.7% | [17] 63.4% | [19] 67.6% | [20] 87.5%

CN(C)c1ccc(/C=N/Nc2nc(N/N=C/c3ccc(N(C)C)cc3)nc(N3CCOCC3)n2)cc1
inactive: [1] 22.4% | [2] 102% | [3] 87.4% | [4] 91.3% | [5] 44.3% | [6] 87.7% | [7] 100% | [8] 97.8% | [9] 87.7% | [10] 106% | [11] 98.6% | [12] 95.4% | [13] 89.2% | [14] 90.7% | [15] 110% | [16] 104% | [17] 96% | [19] 13.3% | [20] 96.7%

O=S(=O)(Nc1ccc(-n2cnc3cc(-c4ccc(O)cc4)ccc32)cc1)C1CC1
inactive: [1] 85.1% | [2] 98.9% | [3] 51.3% | [4] 83.6% | [5] 74.6% | [6] 83.4% | [7] 88% | [8] 73.8% | [9] 116% | [10] 94.2% | [11] 95% | [12] 101% | [13] 88.3% | [14] 55.6% | [15] 111% | [16] 78.1% | [17] 66.3% | [19] 79.4% | [20] 72%

O=C(Cn1cc(CN2C(=O)c3ccc([N+](=O)[O-])cc3C2=O)nn1)Nc1ccccc1Br
inactive: [1] 102% | [2] 112% | [3] 87.5% | [4] 102% | [5] 109% | [6] 102% | [7] 104% | [8] 90.7% | [9] 116% | [10] 108% | [11] 114% | [12] 105% | [13] 103% | [14] 88.1% | [15] 104% | [16] 108% | [17] 103% | [19] 95.1% | [20] 105%

CC(c1ccccc1)N1C(=O)/C(=C/c2csc(C#N)n2)SC1=S (stereo not drawn)
inactive: [1] 76.1% | [2] 106% | [3] 85.4% | [4] 93.7% | [5] 94.1% | [6] 90.5% | [7] 96.9% | [8] 85.4% | [9] 39.8% | [10] 93.5% | [11] 96.2% | [12] 98.5% | [13] 93.3% | [14] 64.8% | [15] 119% | [16] 87% | [17] 84.9% | [19] 10.5% | [20] 36.5%

CCOC(=O)/C=c1\sc2n(c1=O)C1C(NN=2)N(CC)C(=O)N1CC (stereo not drawn)
inactive: [1] 31% | [2] 26.4% | [3] 52.2% | [4] 54.2% | [5] 68.9% | [6] 55.7% | [7] 54% | [8] 39% | [9] 53.5% | [10] 71.9% | [11] 76.7% | [12] 81.9% | [13] 71.9% | [14] 56.2% | [15] 81.3% | [16] 44.5% | [17] 51.3% | [19] 53.4%

CCOC(=O)c1c(NCC(=O)Nc2cccc(Cl)c2)sc2c1CCCC2
inactive: [1] 66.4% | [2] 101% | [3] 59.5% | [4] 82.7% | [5] 63.6% | [6] 73.6% | [7] 84.5% | [8] 61.9% | [9] 35.3% | [10] 89.5% | [11] 93.5% | [12] 89.9% | [13] 73% | [14] 76.4% | [15] 146% | [16] 88.7% | [17] 68.4% | [19] 58% | [20] 47.2%

CNC(=O)c1c(NC(=O)c2ccc(F)cc2F)sc2c1CCC(=O)C2
inactive: [2] 12.8% | [4] 19.1% | [5] 12.6% | [6] 11.7% | [9] 14.5% | [10] 30.2% | [12] 14.5% | [13] 17.5% | [15] 38.7%
active: [1] -2.45% | [3] 4.82% | [7] -64.9% | [8] -25.5% | [11] -4.48% | [14] -94% | [16] 1.41% | [17] -3.18% | [19] 4.01% | [20] 2.03%

COc1cccc(/C=C/C(=O)c2ccc(NC(=O)COc3cccc4cccnc34)cc2)c1
inactive: [1] 94.8% | [2] 98.2% | [3] 97.4% | [4] 95.9% | [5] 97.2% | [6] 93.3% | [7] 94.9% | [8] 94.5% | [9] 78% | [10] 104% | [11] 100% | [12] 93.2% | [13] 95.4% | [14] 82.8% | [15] 109% | [16] 101% | [17] 92.1% | [19] 95.3% | [20] 88.9%

C=C(C)[C@@H]1CC[C@]2(C(=O)ON)CC[C@]3(C)[C@H](CC[C@@H]4[C@@]5(C)C/C(=C/c6ccc(Br)cc6)C(=O)C(C)(C)[C@@H]5CC[C@]43C)[C@@H]12
inactive: [1] 57.8% | [2] 71.5% | [3] 104% | [4] 78.2% | [5] 70.8% | [6] 45.8% | [7] 86.1% | [8] 59.5% | [9] 69.7% | [10] 84.7% | [11] 88.8% | [12] 60.5% | [13] 71.5% | [14] 63.7% | [15] 105% | [16] 76% | [17] 50% | [19] 67.8% | [20] 47.3%

COc1ccc(/C=C/C(=O)c2nnn(-c3ccc(Br)cc3)c2C)cc1OC
inactive: [1] 60.7% | [2] 62.2% | [3] 81.6% | [4] 78.9% | [5] 86.8% | [6] 75.3% | [7] 63.9% | [8] 62% | [9] 43.5% | [10] 96.5% | [11] 88.6% | [12] 62.3% | [13] 80.2% | [14] 66.7% | [15] 95.4% | [16] 86% | [17] 83.4% | [19] 66.4% | [20] 78.4%

O=C(Cn1cc(CN2C(=O)c3ccc([N+](=O)[O-])cc3C2=O)nn1)Nc1ccc(F)cc1Cl
inactive: [1] 99.5% | [2] 102% | [3] 92.6% | [4] 97.2% | [5] 97.3% | [6] 92.6% | [7] 101% | [8] 92.3% | [9] 107% | [10] 99.9% | [11] 101% | [12] 97.7% | [13] 101% | [14] 81.3% | [15] 91.2% | [16] 96.9% | [17] 89.9% | [19] 95.6% | [20] 108%

ClC(Cl)c1nc(-c2cccs2)n2nc(-c3ccccc3)cc2n1
active: [1] 0.506% | [2] -3.99% | [4] -5.22% | [5] -9.39% | [6] -32.3% | [10] -45.9% | [12] -26.8% | [14] -53.7% | [15] -10.8% | [16] -23.5% | [17] -15%
inactive: [3] 48% | [7] 89.8% | [8] 23.6% | [9] 83.5% | [11] 77.6% | [13] 50.6% | [19] 67.9% | [20] 44%
